Sm TGR block: blocks Schistosoma mansoni thioredoxin glutathione reductase; Potency, µM (titrated, usually from 114 µM), for inactives: at the top dose activity change, negative = inhibition, most hits filed as inhibitors; purified TGR, DTNB reduction, TNB absorbance 405 nm; 360,000 tested, 3% active; further: nearly all actives have a fitted effect of over 60% in size
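TGR 20 nM + NADPH 100 uM (dispensed conc.), cpd preinc 15 min RT; start with NADPH (500 uM addition) then DTNB (15 mM addition). Kinetic TNB absorbance, 405 nm filter. Four-parameter Hill fit across titration.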
RE007 growth inh: less growth of the S. pombe RE007 Vpr strain; 360,000 tested, 0.21% active; S. pombe RE007 Vpr strain, BacTiter-Glo ATP luminescence, 24 h; Potency, µM (series often up to 92.2 µM), inactives show top-dose activity change, negative = less growth, hits mostly inhibitors; active means well fitted falling curve with a large enough effect; inconclusive means small, poorly fitted or top-dose-only effect; inactive means no such curve, though single readings can be large or run the other way; further: nearly all actives have a fitted effect of over 50% in size
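Fission yeast RE007 carrying one integrated HIV-1 vpr copy, seeded at OD 0.01 in PMG+AL medium with 23 nL pinned compound. Grown 24 h at 30 degrees; viability read by BacTiter-Glo luminescence after 5 min.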
Tb PYK inh: T. brucei pyruvate kinase inhibition; AID 624173; Potency, µM (series often up to 76.8 µM), for inactives: at the highest dose activity, negative = inhibition, most hits filed as inhibitors; 410,000 tested, 0.12% active; TbPYK enzyme, Kinase-Glo Plus ATP luminescence, 45 min; further: nearly all actives have a fitted effect of over 50% in size
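In this concentration-response screen, enzyme-free wells defined baseline while DMSO plates tracked drift. Each reaction combined TbPYK, substrate, compound and 130 uM ADP for 45 min at room temperature. Kinase-Glo Plus luminescence gave the signal.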
LmPK inhibitor: inhibitors of Leishmania mexicana pyruvate kinase | purified LmPK, Kinase-Glo ATP luminescence, 1 h | Potency, µM (series often up to 57.5 µM), inactives show top-dose activity change, negative = inhibition, hits mostly inhibitors | 290,000 tested, 0.37% active
Target sequence (Q27686 whole entry, looked up): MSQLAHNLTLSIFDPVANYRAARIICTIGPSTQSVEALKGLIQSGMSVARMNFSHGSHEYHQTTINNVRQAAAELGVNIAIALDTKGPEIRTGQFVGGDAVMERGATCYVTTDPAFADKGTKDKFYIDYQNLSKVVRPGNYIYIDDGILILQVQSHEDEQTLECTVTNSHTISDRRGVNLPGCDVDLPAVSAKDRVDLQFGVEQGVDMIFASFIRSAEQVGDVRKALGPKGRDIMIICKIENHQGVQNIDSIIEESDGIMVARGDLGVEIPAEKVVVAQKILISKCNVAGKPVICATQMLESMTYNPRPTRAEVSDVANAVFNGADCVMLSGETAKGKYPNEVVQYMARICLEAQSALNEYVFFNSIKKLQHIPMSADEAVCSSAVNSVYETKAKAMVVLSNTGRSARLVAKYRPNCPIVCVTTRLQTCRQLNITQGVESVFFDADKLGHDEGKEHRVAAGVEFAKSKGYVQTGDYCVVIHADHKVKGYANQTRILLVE
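ATP generated from ADP (0.1 mM) and PEP (0.5 mM) by 0.1 nM LmPK over 1 h at room temperature (pH 7.2 imidazole buffer) was detected by coupled luciferase luminescence. Values were normalized to uninhibited and no-enzyme wells.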
* marks the source's active call; other numbers are inactive results; ? = inconclusive; · = not tested or not shown; [ ] = another dose, or the depositor's remark. This is a sample that favours compounds with a hit; in the whole collection about 3% have one here. Unless noted, the call rests on the fitted dose curve; in most records, active means well fitted curve in the direction sought with a large enough effect; inconclusive means small, poorly fitted or top-dose-only effect, or another doubt; inactive means no such curve, though single readings can be large; an effect the other way counts as inactive or inconclusive. On the % scale 0 is the no-effect control and ±100 the full control effect; potency means the concentration at half of the fitted maximal effect.

SMILES	Sm TGR block	RE007 growth inh	Tb PYK inh	LmPK inhibitor
O=C(O)c1ccccc1-c1ccc(C=C2C(=O)N(c3ccccc3)C(=S)N(c3ccccc3)C2=O)o1	8.91µM*	2.2%	?	17.7%
Cc1ccccc1NC(=O)c1c(C)[nH]c(=S)c(C#N)c1-c1ccco1	-15.3%	21.1%	-16.6%	16.1%
CCN1/C(=C\C=C2\C(=O)N(c3ccccc3)C(=S)N2C)Sc2ccccc21	-3.1%	-1.1%	-31.6%	0.4%[11.5 µM]
Cc1ccc(CNC(=O)CCc2nnc(Cc3ccc(-c4ccccc4)cc3)o2)o1	25.1µM*	-2.9%	-8.2%	-4.1%
Cc1ccc(NC(=O)c2cc(-c3ccc(C)o3)nc3ccccc23)cc1	25.1µM*	25.1µM*	?	-0.4%
Cc1cn2c(=O)cc(COC(=O)c3cccc(NC(=O)COc4ccccc4)c3)nc2s1	2.5%	·	4.7%	·
CC(C)c1ccc2oc(-c3ccc(N)cc3)nc2c1	-9.5%	39.8µM*	-2.9%	-14.1%
CCCN(N=Nc1cccc([N+](=O)[O-])c1)c1cccc([N+](=O)[O-])c1	50.1µM*	4.2%	0.4%	4.0%
S=c1[nH]nc(Cc2ccccc2)n1-c1ccccc1	-6.0%	6.0%	?	?
O=C(CCl)Nc1ccc(S(=O)(=O)Nc2nccs2)cc1	20µM*	-3.0%	8.1%	-1.4%
O=C(N/N=C/C=C/c1ccccc1)c1ccccn1	3.3%	-7.3%	-7.0%	-0.8%
Cn1nnnc1SCC1=C(C(=O)O)N2C(=O)[C@@H](NC(=O)[C@@H](O)c3ccccc3)[C@@H]2SC1	·	·	-3.5%[33.2 µM]	·
O=c1c(CCc2ccccc2)nc2cnc(Nc3ccccc3)nc2n1Cc1cccs1	·	·	-6.0%	·
Cc1ccccc1-n1c(-c2ccco2)n[nH]c1=S	2.2%	-14.1%	?	?
O=C(NC1(C(F)(F)F)Oc2ccc(Cl)cc2O1)N1CCC2(CC1)OCCO2 (stereo not drawn)	44.7µM*	17.4%	0.2%	-0.5%
CCCCC(CC)CNC(=O)CCCc1nnc2n(CCC)c(=O)c3sccc3n12 (stereo not drawn)	1.6%	·	0.2%	·
Cc1cc(/C=C2\C(=O)NC(=S)N(C)C2=O)c(C)n1C1CCCCC1	-22.1%	-1.6%	-17.1%	4.9%
Cn1cccc1/C=N/N1CCN(c2ccccc2)CC1	44.7µM*	-20.6%	-14.3%	0.1%
O=C(Nc1cnc(N2CCC(N3CCCCC3)CC2)c(C(=O)O)c1)c1ccc(Br)cc1	?	·	-3.4%	·
COc1ccc(NC(=O)CSc2oc(-c3ccc(C)cc3)nc2S(=O)(=O)c2ccc(C)cc2)c(OC)c1	50.1µM*	·	-6.6%	·
O=S(=O)(c1ccccc1)n1nc(-c2ccco2)nc1NCc1ccccc1	-20.0%	·	0.1%	·
CCCc1cc(-c2n[nH]c(=S)n2-c2cccc(C)c2)cs1	·	-1.5%	?	?
Cc1ccc(C(c2c(C)n(C)n(-c3ccccc3)c2=O)c2c(C)n(C)n(-c3ccccc3)c2=O)s1	25.1µM*	-7.7%	1.4%	-0.3%
Cc1ccc2oc(=O)c3cc(C(=O)NCCCN4CCN(C)CC4)sc3c2c1	-1.0%	1.4%	6.3%	0.3%
CC(/C=N/NC(=O)c1ccccn1)=C\c1ccco1	35.5µM*	-16.1%	-5.0%	25.1µM*
SMILES	Sm TGR block	RE007 growth inh	Tb PYK inh	LmPK inhibitor
O=C1OCC2=C1C(c1cccc(Cl)c1)CC(=O)N2c1ccc(C(F)(F)F)cc1 (stereo not drawn)	-1.1%	·	0.3%	·
S=c1[nH]nc(-c2ccco2)n1/N=C/C=C/c1ccco1	?	-1.5%	?	7.0%
CCNC(=O)[C@H]1CCCN1C(=O)[C@H](CCCN=C(N)N)NC(=O)[C@H](CC(C)C)NC(=O)[C@H](CC(C)C)NC(=O)[C@@H](Cc1ccc(O)cc1)NC(=O)[C@H](CO)NC(=O)[C@@H](Cc1c[nH]c2ccccc12)NC(=O)[C@H](Cc1cnc[nH]1)NC(=O)[C@@H]1CCC(=O)N1	·	·	-5.9%	·
CC1(N2CCOCC2)CC2(O)C(=[N+]1[O-])CCc1c2no[n+]1[O-] (stereo not drawn)	31.6µM*	4.8%	-8.6%	0.5%
O=C(O)c1cccc2c1C(=O)c1ccc(-c3ccc(F)cc3OCc3ccccc3)cc1S2(=O)=O	31.6µM*	4.8%	0.6%	·
COc1ccc(-n2c(O)c(/C=N/NS(=O)(=O)c3ccc(C)c([N+](=O)[O-])c3)c3ccccc3c2=O)cc1OC	10µM*	2.5%	-17.9%	2.0%
CC(C)NC(=O)C1(C)CSCC(=O)N1CC(F)(F)F (stereo not drawn)	·	14.0%	·	·
Cc1ccc(-c2csc(NC(=O)C3CC(=O)N(Cc4ccco4)C3)n2)cc1 (stereo not drawn)	?	4.5%	0.2%	0.1%
Cc1occc1-c1nnc(SCC(=O)c2ccc(F)cc2)n1Cc1ccco1	22.4µM*	-4.4%	-17.8%	1.1%
CC(=O)Nc1cccc(NC(=O)c2ccc(S(=O)(=O)NCc3ccco3)cc2)c1	·	9.6%	3.0%	·
COc1cc(/C=N/Nc2ccccc2)ccc1O	39.8µM*	90.2%	-20.2%	1.6%
